Key:
Experiment in all cases: PBM binding z-score (relative to random genomic background probes); higher = stronger binding; sequences stand for … in GC…GCGATTGACAGCGTAGAATGAAGG
[1] = test system: FXR:RXRa (NR concentration 270 nM, RXRa partner concentration 90 nM)
Outline: (§1)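 Ligand-free nuclear receptor dimers were bound for 1 h to custom Agilent 4×180K protein-binding microarrays. Detection used antibodies against each partner (one per run). Binding z-scores rest on regression-normalized fluorescence, with random background probes as the reference.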

[2] = test system: LXRa:RXRa (NR concentration 270 nM, RXRa partner concentration 90 nM)
Outline: as §1

[3] = test system: LXRa homodimer (NR concentration 270 nM)
Outline: as §1

[4] = test system: LXRb:RXRa (NR concentration 270 nM, RXRa partner concentration 90 nM)
Outline: as §1

[5] = test system: LXRb homodimer (NR concentration 270 nM)
Outline: as §1

[6] = test system: PPARa:RXRa (NR concentration 270 nM, RXRa partner concentration 90 nM)
Outline: as §1

[7] = test system: PPARg:RXRa (NR concentration 180 nM, RXRa partner concentration 90 nM)
Outline: as §1

[8] = test system: PPARg:RXRa 270nM:90nM, anti-RXR (NR concentration 270 nM, RXRa partner concentration 90 nM)
Outline: as §1

[9] = test system: PPARg:RXRa 30nM:10nM, anti-RXR (NR concentration 30 nM, RXRa partner concentration 10 nM)
Outline: as §1

[10] = test system: PPARg:RXRa 90nM:30nM, anti-RXR (NR concentration 90 nM, RXRa partner concentration 30 nM)
Outline: as §1

[11] = test system: PPARg:RXRa DBDmut IVT, anti-RXR (DBD mutation: RXRa K156A/R161A, NR concentration 270 nM, RXRa partner concentration 90 nM)
Outline: as §1

[12] = test system: PPARg:RXRa IVT, anti-PPARg (NR concentration 270 nM, RXRa partner concentration 90 nM)
Outline: as §1

[13] = test system: PPARg DBDmut:RXRa IVT, anti-PPARg (DBD mutation: PPARg1 K132A/R137A, NR concentration 270 nM, RXRa partner concentration 90 nM)
Outline: as §1

[14] = test system: PPARg DBDmut IVT, anti-PPARg (DBD mutation: PPARg1 K132A/R137A, NR concentration 270 nM)
Outline: as §1

[15] = test system: PPARg homodimer (NR concentration 180 nM)
Outline: as §1

[16] = test system: PXR:RXRa (NR concentration 270 nM, RXRa partner concentration 90 nM)
Outline: as §1

[17] = test system: PXR homodimer (NR concentration 270 nM)
Outline: as §1

[18] = test system: RARa:RXR (NR concentration 270 nM, RXRa partner concentration 90 nM)
Outline: as §1

[19] = test system: RARa homodimer (NR concentration 270 nM)
Outline: as §1

[20] = test system: RARb:RXRa (NR concentration 270 nM, RXRa partner concentration 90 nM)
Outline: as §1

Row | Sequence | PBM binding z-score [1] | PBM binding z-score [2] | PBM binding z-score [3] | PBM binding z-score [4] | PBM binding z-score [5] | PBM binding z-score [6] | PBM binding z-score [7] | PBM binding z-score [8] | PBM binding z-score [9] | PBM binding z-score [10] | PBM binding z-score [11] | PBM binding z-score [12] | PBM binding z-score [13] | PBM binding z-score [14] | PBM binding z-score [15] | PBM binding z-score [16] | PBM binding z-score [17] | PBM binding z-score [18] | PBM binding z-score [19] | PBM binding z-score [20]
1 | TCTGGGAGGACACGAAGGTCAGAGCTTTCCAGAG | 1.36 | 1.16 | 0.204 | 1.3 | -0.86 | 1.81 | 0.579 | 1.36 | 1.51 | 1.53 | 1.04 | 0.947 | -0.643 | -0.716 | 1.05 | 1.99 | 0.818 | 2.19 | 0.238 | 3.28
2 | AGAATGAGGTTATACGTGGATCAGGGAAGAAAGT | 2.49 | 2.03 | 0.117 | 1.91 | 0.299 | 3.25 | 1.82 | 2.19 | 0.672 | 1.49 | 3.62 | 2.12 | 1.26 | 0.938 | 1.69 | 1.17 | 0.993 | 1.89 | 0.612 | 1.55
3 | CCGACTGGGCCATCAGGTCATTGATATCAACGTT | 1.52 | 1.05 | 0.75 | 1.38 | -0.6 | 2.19 | 1.69 | 2.75 | 0.458 | 1.85 | 3.07 | 3.51 | -1.33 | -0.437 | 0.811 | 1.47 | 0.46 | 1.85 | -0.257 | 2.04
4 | TTACCAAGGCGAAAGGTCGTTGATGCACGCCTTG | 1.27 | 1.41 | 0.121 | 1.38 | -0.953 | 3.5 | 5.49 | 6.09 | 5.18 | 6.24 | 0.0972 | 2.19 | -0.305 | -0.595 | 0.815 | 1.96 | -0.0871 | 2.49 | 0.25 | 1.83
5 | CCTATTAGTTGACCATAAGGGCAGCCGAAGCTCG | 0.542 | -0.0359 | 0.036 | 0.218 | 0.392 | 0.0636 | 0.126 | 0.442 | -0.292 | -0.0917 | 0.366 | 0.178 | -0.234 | -0.298 | 1.6 | 0.00471 | 0.575 | 0.385 | 1.64 | 1.29
6 | TAGCCTAGGTCATGCAGGGGCCAGTATAGAAAGC | 3.95 | 3.15 | -0.0993 | 2.24 | -0.427 | 3.56 | 2.28 | 2.44 | 0.917 | 1.5 | 1.42 | 2.59 | -0.359 | -0.442 | 1.36 | 2.18 | -0.721 | 3.39 | -0.25 | 3.85
7 | ATTAGCAGGCCAAGGGTCACTCAAGATTAGTCCG | 2.8 | 2.8 | 0.436 | 2.69 | -0.147 | 4.73 | 7.98 | 7.44 | 6.52 | 7.55 | 0.795 | 3.76 | 0.0508 | 0.161 | 1.61 | 3.2 | -0.179 | 4.06 | 0.0408 | 3.62
8 | CCTTACGGGTCACTAACAGGTTATAGCATTTGGA | 4.73 | 4.24 | 0.54 | 3.4 | 0.319 | 4.89 | 3.61 | 3.78 | 1.37 | 2.83 | 2.88 | 3.68 | 1.26 | 0.395 | 2.62 | 3.28 | 0.184 | 4.08 | 1.72 | 3.92
9 | ACTAGCAGGCCAAGTTGGGGTCACTCAAACAAAG | 3.18 | 3.16 | 0.123 | 4.07 | -0.00108 | 4.63 | 1.63 | 2.88 | 0.385 | 1.96 | 1.25 | 2.36 | -0.0232 | -0.538 | 2.25 | 5.29 | 1.2 | 5.79 | -0.0777 | 3.14
10 | CGAACTAGGTAATTGACAGGACAGTGAATAGTAA | -0.398 | -0.336 | 0.0257 | -0.434 | -0.603 | 0.979 | 1.09 | 0.555 | 0.0511 | 0.213 | 5.41 | 4.17 | 0.954 | 0.672 | 0.615 | -0.222 | -0.131 | -0.274 | 0.178 | -0.185
11 | AGTCAAAGTTCATGTAGGTAACGTAAGATATGCT | 6.48 | 5.94 | 4.83 | 3.65 | 1.37 | 4.9 | 6.75 | 6.37 | 3.09 | 5.61 | 0.795 | 4 | 1.62 | 2.1 | 3.26 | 5.3 | 5.21 | 3.76 | 0.859 | 4.81
12 | CCCTACGGGTCACTCCAGGTTATAGCATCGGAGT | 5.25 | 7.47 | 2.12 | 5.1 | 0.052 | 4.21 | 2.65 | 3.2 | 0.655 | 1.6 | 0.284 | 2.29 | -0.814 | -0.254 | 2.92 | 5.1 | 0.472 | 3.75 | 0.949 | 3.66
13 | TCCTGTAGATCAGCAGGTTAAGAAAGCTGGCCAA | 0.47 | 0.36 | -0.398 | 0.304 | -0.639 | 0.87 | -0.289 | 1.6 | 2.43 | 1.83 | 1.6 | -0.214 | -0.0572 | -0.0553 | -0.125 | 0.286 | -0.41 | 0.585 | -0.442 | 0.219
14 | TAGCCTAGGTCAGATCGGGCCACTATACGCTATA | 2.45 | 1.34 | -0.308 | 0.919 | -0.028 | 1.65 | 0.925 | 0.87 | -0.128 | 0.49 | 0.727 | 1.46 | -0.3 | -0.905 | 0.204 | 1.73 | -0.326 | 1.39 | -0.348 | 3.01
15 | ATACCAAGGTGATCGTGAGGTCGTTGTTACTAAC | 1.57 | 1.11 | 0.763 | 1.32 | 0.361 | 1.47 | 0.364 | 0.56 | -0.301 | 0.535 | 0.34 | 1.36 | 0.414 | 0.123 | 1.05 | 2.84 | 1.29 | 2.11 | 0.23 | 1.3
16 | TCCTATAGGTAATACAGGTGAAAGTCGGCATCTA | 0.774 | 0.986 | -0.00145 | 0.839 | 0.103 | 1.84 | 0.918 | 1.91 | 3.2 | 2.41 | 2.84 | 2.12 | 0.665 | 0.687 | 0.164 | 0.43 | -0.159 | 0.537 | 0.724 | 0.581
17 | TCTCGGAGGACACGAAAGGTAAGAGCTCGACATC | 0.311 | -0.0644 | -0.636 | -0.242 | -1.12 | 0.039 | 0.278 | 0.941 | 2.19 | 1.28 | 1.28 | -0.239 | -1.14 | -1.23 | -0.641 | -0.211 | -0.673 | -0.135 | -0.792 | 1.59
18 | GCTATTAGTTGAAAGGGAAACCGAATGATTCTCG | -0.0917 | -0.171 | 0.0809 | -0.236 | -0.289 | 0.000801 | 0.567 | 1.6 | 0.38 | 1.25 | 0.303 | 0.0307 | 0.646 | 0.468 | 0.766 | -0.0354 | 0.0349 | 0.204 | 1.17 | -0.128
19 | AGAATGAGGTTACCAAAGATCGGGGAAACGCTTG | 1.75 | 4.95 | -0.394 | 2.39 | -0.29 | 3.28 | 2.29 | 2.42 | 0.813 | 1.48 | 4.19 | 3.16 | 0.767 | -0.00143 | 0.441 | 1.3 | -0.247 | 1.86 | -0.246 | 2.09

Source: the supplement of paper PMC6555819
